DT40 TDP1 no CPT: qHTS for Inhibitors of human tyrosyl-DNA phosphodiesterase 1 (TDP1): qHTS in cells in absence of CPT; DT40 Tdp1-/- hTDP1 cells, no CPT, ATP luminescence, 48 h; hit rate 15% among 420,000; AID 686978, 2013; Potency, µM (titrated, usually from 46.2 µM), for inactives: top-dose activity change, negative = growth inhibition, actives largely listed as inhibitors; note: % is set by controls: 0 for no effect and ±100 for the full control effect; nearly all actives have a fitted effect of over 55% in size
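Seeded 400 DT40-hTDP1 cells/well (vehicle DMSO, no 20 nM CPT); pinned compounds; ≥48 hr at 37 °C; CellTiter-Glo luminescence as viability measure.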
ATXN2 expr inh: ATXN2 expression inhibition | HEK-293 ATXN2-luciferase reporter, luminescence, 24 h | hit rate 0.72% among 360,000 | AID 1745845 | Potency, µM (highest dose often 57 µM), for inactives: top-dose activity change, negative = inhibition, usual class: inhibitors; note: % is set by controls: 0 for no effect and ±100 for the full control effect; nearly all actives have a fitted effect of over 55% in size
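qHTS (up to 57 uM final) was run with 24 h compound exposure of reporter cells at 37 °C. Each well was multiplexed: SteadyGlo luminescence measured ATXN2-luciferase expression after a fluorogenic Gly-Phe-AFC viability readout (25 uM final).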
ATXN viability: viability counter-screen for ATXN expression inhibitors; S2 cells (HEK-293 line with an ATXN2-luciferase reporter) viability, CellTiter-Fluor protease fluorescence, 24 h; Potency, µM (highest dose often 56.7 µM), actives largely listed as cytotoxic; hit rate 0.49% among 400,000; note: nearly all actives have a fitted effect of over 40% in size
TDP1 cell CPT: DT40-hTDP1 cell growth loss with CPT | chicken DT40 Tdp1-/-;hTDP1 cells + 20 nM CPT, ATP luminescence, 48 h | Potency, µM (doses to about 46.2 µM), without a hit: at the highest dose activity change, negative = growth inhibition, usual class: inhibitors | hit rate 12% among 420,000; note: % is set by controls: 0 for no effect and ±100 for the full control effect; nearly all actives have a fitted effect of over 55% in size
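Cell growth measured by CellTiter-Glo luminescence after a minimum 48 h, 37 C compound exposure with 20 nM CPT in Tdp1-knockout DT40 cells stably expressing hTDP1, seeded 400/well; qHTS titration format.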
HepG2 tox: kills HepG2 cells in TGF-b inhibitor counter-screen | HepG2 CAGA-GFP viability, ATP luminescence, 18 h | Potency, µM (top dose mostly 46.1 µM), for the others: top-dose activity change, negative = cytotoxicity, most hits filed as cytotoxic | hit rate 0.76% among 410,000 | AID 588856
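HepG2 CAGA-GFP cells (1000/well, DMEM with 1% FBS) received compound, then TGF-beta at 500 pg/mL final, and were incubated 18 hours at 37 degrees C. Viability was read by CellTiter-Glo luminescence. Media-only wells were set as complete cell-killing and DMSO as no toxicity.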
TGFb inhibitor: inhibitors of TGF-b signaling | HepG2 CAGA-GFP TGF-b/SMAD3 reporter, GFP fluorescence, 18 h; TGF-beta stimulated, 500 pg/mL final | Potency, µM (series often up to 46.1 µM), for inactives: top-dose activity, negative = inhibition, actives largely listed as inhibitors | AID 588855 | hit rate 1.2% among 410,000; note: % is set by controls: 0 for no effect and ±100 for the full control effect; nearly all actives have a fitted effect of over 65% in size
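Using HEPG2 CAGA-GFP reporter cells at 1000 cells/well, we pinned test compounds, stimulated with recombinant TGF-beta (500 pg/mL final) and measured total well GFP after 18 h.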
* hit, by the source's call; i = inactive; ? = inconclusive; nt = not tested or not shown; [ ] = another dose, or the depositor's remark. The list is not random: actives were taken first. Their share in the collection is about 17%. Calls come from the whole dose curve; as a rule, active = well fitted curve in the direction sought with a large enough effect; inconclusive = small, poorly fitted or top-dose-only effect, or another doubt; inactive = no such curve, though single readings can be large; an effect the other way counts as inactive or inconclusive. Potency is the fitted concentration of half-maximal effect.

SMILES	DT40 TDP1 no CPT	ATXN2 expr inh	ATXN viability	TDP1 cell CPT	HepG2 tox	TGFb inhibitor
CCNCc1ccc(OCc2ccccc2F)c(OC)c1	?	nt	i	-27%	-7%	16%
NS(=O)(=O)c1ccc(CCNC(=O)CSc2nc3ccccc3c(=O)n2CC2CCCO2)cc1 (centres undefined)	-23%	nt	i	-20%	0%	3%
Cc1ccnc2nc(C(=O)OCC(=O)c3ccc(Cl)cc3)nn12	7%	nt	i	12%	0%	-3%
O=C(c1ccc(OC2CCN(C/C=C/c3ccc(F)cc3)CC2)cc1)N1CCCC1	?	-27%	i	26µM*	-82%	-7%
CCN(C(=O)c1cccnc1SC)C12CC3CC(CC(C3)C1)C2	21µM*	-16%	i	?	-5%	-24%
COc1ccc(NC(=S)N/N=C/c2ccc(F)c(F)c2)cc1	?	-22%	?	?	-5%	-14%
Cc1cc(C(=O)N/N=C/c2c(C)n(C)c3ccccc23)n[nH]1	?	1%	i	19%	10%	4%
Cc1cccc(NS(=O)(=O)c2ccc3[nH]c4c(c3c2)CCCCCC4)c1	?	nt	nt	18µM*	20µM*	10µM*
Cn1ccc2c(-c3ccc(F)nc3)cc3c(c21)C1CCC3O1 (centres undefined)	?	-7%	i	?	-11%	-10%
Cc1cc(=O)[nH]c2nnc(SCC(N)=O)n12	7%	nt	nt	0%	0%	-15%
C/C(=N/NC(=O)CNC(=O)c1cccnc1)c1ccccc1	15%	1%	i	0%	3%	-7%
Cc1cc(SCC(=O)NCCCN2CCCC2=O)nc2ccccc12	11%	3%	i	-4%	13%	13%
O=C(Nc1nc(-c2ccc(Cl)cc2)cs1)NC1CCCCC1	?	-10%	i	?	-35%	11µM*
COC(=O)[C@@]12C[C@@H](CC(=O)N3CCCCC3)C(=O)N(Cc3ccccc3)C1=CCC(C)(C)C2	18µM*	nt	nt	?	nt	nt
CCOC(=O)CSc1nc(N)c(C#N)cc1C#N	16µM*	nt	i	-28%	1%	-12%
COc1ccc(NC(=S)N/N=C/c2ccc(F)cc2)cc1OC	?	15%	i	?	45%	?
Cc1sc(-n2c(C)cc(/C=N/n3cnnc3)c2C)c(C#N)c1C	21µM*	-3%	i	16µM*	0%	?
COc1ccc(CCNC(=O)c2cc(C)nc3c2c(C)nn3-c2ccccc2)cc1OC	nt	-14%	i	nt	-27%	4%
Cc1nnc(SCC(=O)NCc2cccc(F)c2)c2nn(-c3ccccc3)c(C)c12	7.3µM*	-34%	?	8.2µM*	-6%	?
COc1ccc(-c2nnc(SCC(=O)N(C)C3CCCCC3)o2)cc1OC	12µM*	2%	i	16µM*	-5%	0%
CCCCN1CCNC[C@H]1Cc1ccc(O)cc1	-12%	-8%	i	-19%	2%	-6%
S=C(NCCc1ccncc1)Nc1ccccc1	-27%	1%[11.3 µM]	i	-25%	1%	-18%
O=C(Cc1cccc(NC(=O)C2CCN(C(=O)C3CCC3)CC2)c1)Nc1cccc(C(=O)N2CCOCC2)c1	-4%	-1%	i	-7%	2%	-3%
Cc1cccc(NC(=O)Cn2nnc(C(=O)NCc3cccs3)c2N)c1C	?	-7%	i	0%	18µM*	1%
CC(C)N1CN(c2ccccc2)C(=S)N(c2ccccc2)C1	23µM*	-1%	i	?	-47%	0%
SMILES	DT40 TDP1 no CPT	ATXN2 expr inh	ATXN viability	TDP1 cell CPT	HepG2 tox	TGFb inhibitor
COc1ccc(N2CCN(S(=O)(=O)CCNC(=O)COc3ccc(Cl)cc3)CC2)cc1	0%	2%	i	?	3%	-4%
CSc1ccccc1C(=O)NCc1nc(-c2cccc(NC(=O)c3ccoc3C)c2)oc1C	21µM*	nt	nt	?	nt	nt
COc1ccc(-c2noc(CSCC(=O)Nc3cc(OC)c(OC)c(OC)c3)n2)cc1OC	-9%	nt	nt	-2%	1%	0%
COC(=O)[C@@]12C[C@@H](CC(=O)NCc3cccc(C(F)(F)F)c3)C(=O)N(Cc3ccc4c(c3)OCO4)C1=CCC(C)(C)C2	18µM*	nt	nt	?	nt	nt
COc1ccc(NC(=O)CSc2ccc3c(c2)OCCO3)cc1OC	?	-1%	i	21µM*	-1%	0%
CCCCCCSc1ccc(-c2nc3ccc(C)cn3c2NCc2ccccc2)cc1OC	18µM*	?	?	16µM*	-47%	?
COc1cc(C(=O)NCCOc2cc(C)ccc2C(C)C)cc(OC)c1OC	12µM*	-30%	i	?	-13%	?
CCOc1ccccc1CN(CCc1ccc2c(c1)OCO2)Cc1cccc(OC)c1OC	16µM*	-29%	i	18µM*	-21%	?
Cn1cnc2c(F)c(Nc3ccc(Br)cc3F)c(C(=O)NOCCO)cc21	nt	14%	nt	nt	nt	nt
Cc1c(C(=O)NCc2ccc3c(c2)OCO3)sc(=O)n1Cc1cccc(F)c1	?	-7%	i	?	-14%	-3%
CCN(CC)S(=O)(=O)c1cccc(C(=O)NCC(c2ccccc2)N(C)C)c1 (centres undefined)	-6%	-9%	i	5%	-9%	2%
CCOC(=O)c1ccc(Nc2cc(C)nc(-c3ccccc3O)n2)cc1	29µM*	-13%	?	?	-23%	3%
Cc1cc(Cl)cc2sc(=S)[nH]c12	-27%	2%	?	-7%	-10%	0%
Cc1ccccc1-n1nc2c(c1NC(=O)CC(C)C)CS(=O)C2 (centres undefined)	24%	0%	i	-5%	4%	0%
CN(C)S(=O)(=O)Oc1ccc(C(=O)Nc2cccc(C(F)(F)F)c2)cc1	15µM*	?	?	23µM*	-21%	?
c1ccc(C(c2nnnn2Cc2ccco2)N2CCN(c3nc4ccccc4s3)CC2)cc1 (centres undefined)	15µM*	-14%	?	?	3%	-2%
COc1cc2c(C(=O)N3CCN(c4ccc(F)cc4)CC3)cn(CC(C)C)c(=O)c2cc1OC	?	-3%	i	?	-9%	?
O=C(CCC1CCCN(C(=O)c2ccc3[nH]ccc3c2)C1)N1CCN(c2ccccn2)CC1 (centres undefined)	21µM*	-29%	i	23µM*	-5%	-2%
Cn1ncc(Cl)c1C(=O)Nc1nc2ccc(Cl)cc2s1	23µM*	69%	i	16µM*	-30%	?
CC1(C(=O)Nc2ccc3c(c2)OCCO3)CSCC(=O)N1CC(F)(F)F (centres undefined)	3%	nt	nt	3%	nt	nt

High-throughput results from PubChem.
